luminol inh ctr = counter-screen for Nox1 inhibitors: inhibitors of luminol chemiluminescence; inhibition, % at 6.7 µM; actives 0.4% (n = 16,000); HRP/luminol/H2O2 chemiluminescence counterscreen; AID 1823; also: reference of the scale not given here
PME-1 Maybridge = PME-1 (human) inhibition, Maybridge primary screen. recombinant PME-1, FP-Rh probe fluorescence polarization. actives 0.5% (n = 16,000). AID 2291. Q9Y570. inhibition, % at 9 µM; in the data active = inhibition above about 30%
Target sequence (Q9Y570 whole entry, looked up): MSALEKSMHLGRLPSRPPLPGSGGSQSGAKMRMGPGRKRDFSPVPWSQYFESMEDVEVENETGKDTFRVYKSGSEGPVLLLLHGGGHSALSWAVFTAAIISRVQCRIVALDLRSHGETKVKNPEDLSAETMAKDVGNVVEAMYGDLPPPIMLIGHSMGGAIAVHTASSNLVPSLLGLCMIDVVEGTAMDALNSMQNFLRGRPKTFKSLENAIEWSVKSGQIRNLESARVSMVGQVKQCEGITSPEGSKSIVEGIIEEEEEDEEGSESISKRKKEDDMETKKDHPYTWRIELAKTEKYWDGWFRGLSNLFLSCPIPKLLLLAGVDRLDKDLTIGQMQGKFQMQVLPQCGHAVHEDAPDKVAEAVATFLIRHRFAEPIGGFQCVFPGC
NOTCH ag = NOTCH pathway agonism; NOTCH signaling luciferase reporter cells, luminescence; actives 0.4% (n = 15,000); AID 434982; activation, % at 2.5 µM; in the data active = activation above about 2.2%
Nox1 inh = human Nox1 inhibition; HT29 cells, luminol chemiluminescence ROS; Q9Y5S8; inhibition, % at 6.7 µM; actives 0.81% (n = 16,000)
* marks the source's active call; other numbers are inactive results; nt = not tested or not shown. Rows were chosen to be rich in hits. Some 2.1% of all compounds tested hit in one or more screens of this group. Rule as the data show it, unless noted: active = inhibition above about 75%; inactive = the rest.

SMILES	luminol inh ctr	PME-1 Maybridge	NOTCH ag	Nox1 inh
COC(=O)/C(=C/c1cc(C)c(C)o1)S(C)(=O)=O	-5	2	0	11
O=[N+]([O-])c1cc(Br)c(Oc2cncc(Cl)c2)cc1Oc1cncc(Cl)c1	2	52*	0	55
COc1ccc(N(C)CC(=O)O)c(C(=O)O)c1	-4	5	0	97*
COC(=O)c1sccc1NNC(=O)CC#N	15	3	0	87*
Cc1nnsc1-c1n[nH]c(=S)n1C1CC1	99*	5	0	12
O=[N+]([O-])c1cc(Br)cnc1Sc1n[nH]c(-c2ccccc2)n1	99*	4	0	35
Nn1c(-c2ccc(Cl)cc2)n[nH]c1=S	99*	5	0	20
COc1ccc(-c2n[nH]c(=S)n2-c2ccccc2Cl)cc1	13	-2	-1	-80
O=C(O)/C(=N/Nc1ccccc1O)c1ccccc1	-3	0	0	83*
O=C1c2cccc3c([N+](=O)[O-])ccc(c23)C(=O)N1Cc1cccnc1	-4	33*	-1	-5
Cc1ccc(S(=O)(=O)Nc2ccccc2N2CCCCC2)cc1Cl	9	0	nt	-15
O=c1[nH]c2ccccc2c(=O)n1CCSc1nc2ccccc2o1	-5	7	0	17
CCC(C)(C)OC(=O)c1cc([N+](=O)[O-])cc2c1-c1ccc([N+](=O)[O-])cc1C2=O	1	5	0	54
O=C1CNC(=S)N1CCc1ccc(O)c(O)c1	96*	-2	0	93*
O=C(Nc1ccc2nccnc2c1)c1cccnc1Oc1ccc(Cl)cc1	-1	0	-1	-33
COc1cc2c(cc1OC)C(C)N(C(=O)c1sc(-c3cnccn3)nc1C)CC2 (stereo not given)	-7	10	0	-21
Oc1c(Cl)c2nc3ccccc3nc2c2ccccc12	6	21	0	-18
N#Cc1ccc(OCOc2ccc(C#N)cc2)cc1	-2	2	0	-32
NC(=O)c1cccc(CSCc2csc3ccccc23)c1	-3	1	0	-14
CSc1sc(C(=O)O)c(-c2cccs2)c1C#N	1	2	0	-22
CC(=O)OCc1ccc(/C=C(\C#N)S(=O)(=O)c2ccc(Cl)cc2)o1	-1	12	0	-3
COc1ccc(CCNC(=O)c2cccs2)cc1OC	-5	4	-1	-10
Nc1nc(NCc2c(Cl)cccc2Oc2ccccc2)n[nH]1	-6	6	0	84*
O=C(Cc1csc2ccccc12)Nc1ccc(F)cc1	2	58*	0	-64
Cc1ccc2c(c1)CCCN2C(=O)c1sc2ccccc2c1Cl	3	5	0	-39
SMILES	luminol inh ctr	PME-1 Maybridge	NOTCH ag	Nox1 inh
FC(F)(F)c1cnc(NCCCNC(=S)Nc2cccnc2)c(Cl)c1	-3	6	2.8*	25
Cc1sc(-c2ccccc2)nc1CC(=O)NNC(=O)c1cccc(OC(F)(F)F)c1	4	-5	2.5*	-47
S=c1[nH]nc(-c2ccccc2Cl)n1C1CCCCC1	1	0	0	-3
O=[N+]([O-])c1cccc(-c2ccn(S(=O)(=O)c3ccc(Cl)cc3)n2)c1	1	1	0	-9
O=c1c(C=Nc2ccccc2)c(Nc2ccccc2)[nH]n1-c1ccccc1	-16	84*	0	1
O=C1CC(Nc2ccccc2)C=C1Nc1ccccc1 (stereo not given)	-4	1	1	1
COc1ccc(-c2nc(-c3cccc([N+](=O)[O-])c3)cs2)cc1	2	-3	3.3*	0
COc1ccc(CNC(=S)NCCCO)cc1	98*	4	-1	-51
CCOC(=O)C1CCN(C(=O)Nc2c(-c3ccccc3)noc2C)CC1	0	-1	2.7*	-16
CS(=O)(=O)Cc1noc(-c2cc(C(F)(F)F)cc(C(F)(F)F)c2)n1	-5	3	0	22
O=c1c(=NO)c(=O)c2ccccc12	-7	4	2.3*	0
O=C(NNC(=O)c1cccc(C(F)(F)F)c1)c1ccncc1	3	5	-1	-35
Cc1nc(C(F)(F)F)c(C(=O)NNc2ncc(C(F)(F)F)cc2Cl)s1	6	-1	0	85*
Cn1c(-c2ccco2)n[nH]c1=S	1	-2	-5	-36
S=c1[nH]nc(Cc2n[nH]c(=S)n2-c2ccccc2)n1-c1ccccc1	95*	0	0	-28

From PubChem
